High-throughput results (PubChem)
An excerpt weighted towards active compounds, which were near 9.4% of everything screened.
HTT ATP protect: qHTS Multiplex Assay to Identify Dual Action Probes in a Cell Model of Huntington: Cytoprotection (ATP); PC12 HTT-Q103 induced, cytoprotection, ATP luminescence, 40 h; Potency, µM (series often up to 56.4 µM), inactives show cytoprotection (ATP increase), most hits filed as activators; 230,000 tested, 0.14% active; further: potency means the concentration at half of the fitted maximal effect; % of control where 0% means no effect; nearly all actives have a fitted effect of over 45% in size
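PC12 cells with ecdysone-inducible HTT exon 1 Q103-GFP, induced with 100 nM tebufenozide and co-treated with library compounds in a dose series (1536-well, 1500 cells/well). Cytoprotection read as ATP content by ATPlite luminescence.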
IMPase Li cell: qHTS Assay for Identifying the Cell-Membrane Permeable IMPase Inhibitors: Potentiation with Lithium | CHO-M1 cells, IP1 TR-FRET (IP-One), carbachol + lithium | Potency, µM (doses to about 59.4 µM), for the others: top-dose activity, negative = IMPase inhibition, actives largely listed as inhibitors | 210,000 tested, 0.35% active | AID 1457, 2008;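 further: IP1 builds up when IMPase is blocked and the TR-FRET signal falls; potency means the concentration at half of the fitted maximal effect; plate controls were basal vehicle for no effect and high inhibitor control for full effect; nearly all actives have a fitted effect of over 50% in size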
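Steps: plate 2000 CHO-M1 cells per well and culture 16–30 h; add compound and lithium; incubate 30 min, 37C; add d2-IP1 tracer and Eu cryptate anti-IP1 antibody in lysis buffer; read after 10 min at room temperature.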
IMPase inh: qHTS Assay for Identifying the Cell-Membrane Permeable IMPase Inhibitors. Inositol monophosphatase 1 (Rattus norvegicus), P97697. CHO-M1 cells, IP1 accumulation, HTRF TR-FRET ratio. inhibition (IP1 accumulation), % at 46.1 µM. 120,000 tested, under 10 active; active means well fitted curve in the direction sought with a large enough effect in the signal ratio, not every such curve was filed as active; inconclusive means small, poorly fitted or top-dose-only effect, or a change in a side signal; inactive means no such curve, though single readings can be large or run the other way; the % refers to the signal ratio;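 further: cells stimulated with carbachol in lithium chloride buffer; plate controls were DMSO basal wells for no effect and reference inhibitor wells for full effect; higher means more IMPase inhibition seen as more IP1 and lower FRET ratio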
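Elevated IP1 in lysates lowers TR-FRET signal (665/620 ratio and 620 channel reported). Cells were CHO-M1, given carbachol (50 uM as added) plus 50mM LiCl, pH 7.4, 30 min, 37C; compounds titrated up to 46 uM; AC50 by Hill equation.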
ALDH1A1 inh: qHTS Assay for Inhibitors of Aldehyde Dehydrogenase 1 (ALDH1A1); Aldehyde dehydrogenase 1A1 (Homo sapiens), P00352; 220,000 tested, 7.3% active; Purified ALDH1A1, NADH fluorescence, propionaldehyde substrate; Potency, µM (series often up to 75.3 µM), for inactives: at the top dose activity, negative = inhibition, usual class: inhibitors; active means well fitted inhibition curve with a large enough effect, not every such curve was filed as active; inconclusive means small, poorly fitted or top-dose-only effect, or another doubt; inactive means no such curve, though single readings can be large or run the other way;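 further: potency means the concentration at half of the fitted maximal effect; plate controls were no enzyme wells and a reference inhibitor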
Target sequence (P00352 whole entry, looked up): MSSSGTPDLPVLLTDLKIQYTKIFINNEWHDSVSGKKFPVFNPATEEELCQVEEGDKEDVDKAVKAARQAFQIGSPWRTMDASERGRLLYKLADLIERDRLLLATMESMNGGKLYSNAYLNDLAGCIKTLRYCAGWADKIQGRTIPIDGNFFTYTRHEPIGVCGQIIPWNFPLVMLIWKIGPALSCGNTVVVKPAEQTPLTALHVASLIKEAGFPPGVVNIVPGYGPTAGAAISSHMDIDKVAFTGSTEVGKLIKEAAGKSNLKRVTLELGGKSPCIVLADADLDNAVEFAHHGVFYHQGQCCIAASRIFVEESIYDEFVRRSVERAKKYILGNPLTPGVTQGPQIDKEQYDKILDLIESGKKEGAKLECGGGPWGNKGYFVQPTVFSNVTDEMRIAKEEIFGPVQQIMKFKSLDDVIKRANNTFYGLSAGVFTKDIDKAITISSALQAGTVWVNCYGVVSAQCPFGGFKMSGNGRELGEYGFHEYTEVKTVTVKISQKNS
HPGD inh: qHTS Assay for Inhibitors of HPGD (15-Hydroxyprostaglandin Dehydrogenase); purified HPGD, NADH fluorescence kinetic, PGE2 substrate; Potency, µM, without a hit: top-dose activity change, negative = inhibition, usual class: inhibitors; 150,000 tested, 4.3% active; AID 894, 2007; active means well fitted inhibition curve with a large enough effect, not every such curve was filed as active; inconclusive means small, poorly fitted or top-dose-only effect, or another doubt; inactive means no such curve, though single readings can be large or run the other way; further: potency means the concentration at half of the fitted maximal effect; on the % scale 0 is the no-effect control and ±100 the full control effect
Target sequence (P15428 whole entry, looked up): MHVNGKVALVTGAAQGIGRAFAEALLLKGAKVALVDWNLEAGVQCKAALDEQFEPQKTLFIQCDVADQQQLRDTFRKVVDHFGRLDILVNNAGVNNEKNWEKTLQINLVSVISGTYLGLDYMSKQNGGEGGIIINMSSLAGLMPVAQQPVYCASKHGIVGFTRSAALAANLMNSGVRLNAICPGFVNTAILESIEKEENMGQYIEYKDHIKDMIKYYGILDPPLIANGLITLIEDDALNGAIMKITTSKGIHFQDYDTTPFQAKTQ
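NADH formation kinetics: reaction with 30 uM PGE2 and 1 mM NAD+ (final), 20 nM enzyme, Tris-HCl pH 8 with Tween 20, after 15 min compound preincubation at room temperature. Fluorescence change, last versus first of five reads.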
HTT aggregate: qHTS Multiplex Assay to Identify Dual Action Probes in a Cell Model of Huntington: Aggregate Formation (GFP). PC12 HttQ103-GFP aggregates, Acumen cytometry, 40 h. Potency, µM (top dose mostly 46.1 µM), without a hit: at the top dose activity change, negative = inhibition, actives largely listed as inhibitors. 220,000 tested, 1.1% active. AID 1688, 2009; further: potency means the concentration at half of the fitted maximal effect; on the % scale 0 is the no-effect control and ±100 the full control effect; nearly all actives have a fitted effect of over 60% in size
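Quantitative HTS on tebufenozide-induced (100 nM) PC12 cells stably expressing polyQ103 Huntingtin exon 1–GFP. Reduction of bright GFP aggregates, detected by laser scanning cytometry after lysis, identified actives across the titration.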
* hit, by the source's call; ? = inconclusive; . = no result shown; [ ] = dose if it differs, or a comment. Unless noted, the call rests on the fitted dose curve; in most records, active means well fitted curve in the direction sought with a large enough effect; inconclusive means small, poorly fitted or top-dose-only effect, or another doubt; inactive means no such curve, though single readings can be large; an effect the other way counts as inactive or inconclusive.

SMILES	HTT ATP protect	IMPase Li cell	IMPase inh	ALDH1A1 inh	HPGD inh	HTT aggregate
CCc1nnc2c(Nc3cccc(F)c3)nc3ccc(C(=O)c4ccccc4)cc3n12	.	.	0	.	.	.
CCOC(=O)C1C(C(=O)OC)=C(c2ccc(F)cc2)c2ccc(OC)cc2N1S(=O)(=O)C(F)(F)F (stereo not drawn)	-22%[40.3 µM]	17%	.	?	-29%	.
CC(=O)Nc1nc(SCc2ccc(Cl)cc2Cl)n[nH]1	?	-4%[38.3 µM]	1	-3%	1%	.
COc1cc(C=O)ccc1OCCCCOc1ccccc1[N+](=O)[O-]	.	7%	.	5µM*	-26%	5%
O/N=C/c1ccc(-c2cc(Cl)ccc2Cl)o1	27%[10 µM]	-9%	.	2%	4.5µM*	?
CCn1c(SCc2ccccc2Cl)nc2nc3c(cc2c1=O)CCCC3	-4%[10 µM]	25%	.	16µM*	-13%	?
O=C(Nc1ccccc1)Nc1ccc2snnc2c1	-14%[10 µM]	2%	9	?	-10%	11µM*
Cc1cc2c(c(=O)n1Cc1ccco1)C(c1cccnc1)C(C#N)=C(N)O2 (stereo not drawn)	-13%[0.074 µM]	3%[38.3 µM]	5	7.5µM*	-19%	9%[9.22 µM]
O=C(/C=C/c1c(F)cccc1Cl)c1ccc(F)cc1	-21%	27%[38.3 µM]	8	-44%	13µM*	7%
Cc1ccccc1-c1cc2nc(-c3ccc([N+](=O)[O-])cc3)cc(=O)n2[nH]1	17%[10 µM]	5%	.	-6%	.	7%[9.22 µM]
O=C(OCc1ccccc1F)c1ccc2c(c1)-c1ccccc1C2=O	-7%	9%[38.3 µM]	-13	0%	-16%	0.79µM*
CCCCOc1ccc(C(=O)N/C(=C\c2cccc([N+](=O)[O-])c2)C(=O)OCCC)cc1	1%	-6%[38.3 µM]	7	3%	-21%	-24%
Cc1ccc(-n2c(C)c([N+](=O)[O-])c3ccc(O)c(CN(C)C)c32)cc1	-4%	49%[38.3 µM]	5	?	-12%	2.5µM*
CC(CC(=O)NCC1CCCO1)c1ccccc1 (stereo not drawn)	1%[10 µM]	-3%	-3	15%	16µM*	25%
O=C(Nc1ccon1)c1csc2c1CCCC2	0%	-4%[38.3 µM]	-4	-11%	?	-8%
O=C(OCc1ccccc1)c1cccnc1	-6%	.	.	.	.	-6%
CC(C)C[C@@H](N)C(=O)Nc1ccc2ccccc2c1	-11%[10 µM]	-15%	.	4%[13.5 µM]	-9%	.
CC1CCCN(C(=O)C(Cc2ccccc2)n2cccc2)C1 (stereo not drawn)	-1%	13%[38.3 µM]	5	-2%	14µM*	15%
C=CCn1c(SCc2cc([N+](=O)[O-])cc3c2OCOC3)nc2cc(C(=O)O)ccc2c1=O	-6%[10 µM]	.	.	10µM*	.	-8%[9.22 µM]
CC(C)Oc1ccc(C(CC(=O)O)c2ccc(F)cc2)cc1 (stereo not drawn)	26%[10 µM]	.	.	.	.	-35%[9.22 µM]
Oc1sc(C=Nc2ccc(F)cc2)c2ccccc12	-11%[10 µM]	35%[38.3 µM]	2[1.84 µM]	?	-7%	-11%
Cc1ccccc1OCC(=O)N/N=C/c1cn(Cc2ccccc2)c2ccccc12	-10%[1.9 µM]	7%	10	?	?	1%
COc1ccc(NC(=O)c2ccccc2-c2ccccc2)c(C)c1	-25%	1%	.	1%	.	7%
CCOc1ccc(C(C#N)N2CCOCC2)cc1OC (stereo not drawn)	13%	1%[38.3 µM]	-1	10µM*	-13%	-2%
COc1cccc(-c2nnc(SCC(=O)N3CCCc4ccccc43)o2)c1	0%[10 µM]	37%[38.3 µM]	3	7.9µM*	28µM*	?
SMILES	HTT ATP protect	IMPase Li cell	IMPase inh	ALDH1A1 inh	HPGD inh	HTT aggregate
CCn1c(SCC(=O)C(C)(C)C)nnc1-c1ccccn1	-3%	20%[38.3 µM]	-5	7.1µM*	-15%	-12%
CC(=O)N1CCc2ccc(NC(=O)c3c(-c4c(Cl)cccc4Cl)noc3C)cc21	-12%[10 µM]	.	.	3%	.	-13%[9.22 µM]
COc1cccc2c(=O)n(CC(=O)Nc3cccc(F)c3)ccc12	24%	14µM*	-23	?	?	10%
CCn1c(=O)cc(OCC(=O)N2CCN(c3ccc(F)cc3)CC2)c2ccccc21	-49%	-4%	.	-12%	.	?
COc1ccccc1N1C(=O)C(Cl)=C(Nc2ccccc2O)C1=O	?	15%	.	13µM*	.	3%
O=C(NCCCc1nc2ccccc2[nH]1)c1ccc(F)cc1	0.35µM*	0%	.	3%	.	?
COC(=O)/C(=C/c1ccco1)NC(=O)c1ccco1	-13%[10 µM]	5%	.	10µM*	-17%	12%
COc1ccc(S(=O)(=O)N2N=C(c3ccc(NS(C)(=O)=O)cc3)CC2c2ccco2)cc1 (stereo not drawn)	-44%	5%	.	22µM*	.	-11%
CCOC(=O)c1cnc2c(C(F)(F)F)cccc2c1Nc1cccc(C(=O)OC)c1	.	.	1	.	.	.
O=C(Nc1ccc(S(=O)(=O)NC2CCCCC2)cc1)c1ccco1	8%[10 µM]	9%	10	0%	13µM*	-20%
O=C1CC(N2CCN(c3ccccn3)CC2)C(=O)N1c1ccc(Cl)cc1 (stereo not drawn)	-14%[10 µM]	-5%	.	25µM*	.	-10%[9.22 µM]
CCCCC#Cc1nc(NC)c2ncn([C@@H]3O[C@@H](CO)[C@H](O)[C@H]3O)c2n1	-11%	7%	-1	-1%	4%	.
CCNc1ncc2nc(-c3ccc(Cl)cc3)c(=O)n(C[C@H]3CCCO3)c2n1	-51%	10µM*	.	?	.	.
Cc1cc(C)n(C(=O)CNC(=O)CCc2ccccc2)n1	10%	10%[38.3 µM]	0	5%	16µM*	24%
O=C(O)/C(=C\c1ccc(O)cc1)c1cccc2ccccc12	-8%[10 µM]	-1%	.	7%[13.5 µM]	1%	.
CCOc1ccc(-n2c(C)cc(/C=N/Nc3nc(C)cc(=O)[nH]3)c2C)cc1	11%[10 µM]	.	.	.	.	-2%[9.22 µM]
Cc1c(C(=O)O)c(=S)sn1CCOc1ccccc1	1%	20%[38.3 µM]	9	-8%	18µM*	-5%
Cc1ccc(S(=O)(=O)N(C)C)cc1NC(=O)c1cccnc1Oc1ccccc1	4%[10 µM]	.	.	28µM*	.	13%[9.22 µM]
N#C/C(=C\c1c(N(Cc2ccccc2)Cc2ccccc2)nc2ccccn2c1=O)C(N)=O	-22%[10 µM]	0%	6	?	-4%	8%
CC(C)OCCCN1C=C2C(=O)C(C)(OC(=O)C3CCCC3)C(=O)C=C2C=C1c1ccsc1 (stereo not drawn)	-17%[10 µM]	-13%	.	?	-6%	.
CCC(=O)OC1C(N(C)C)CC(C)O[C@H]1O[C@H]1[C@H](C)[C@@H](O[C@H]2CC(OC)[C@@H](O)C(C)O2)[C@H](C)C(=O)O[C@@H](CC)[C@](C)(O)[C@@H](O)[C@H](C)C(=O)[C@@H](C)C[C@]1(C)O (stereo partly drawn)	0%	.	.	.	.	5%
